# Test results as given in the supplement of paper PMC9694430.
# Counter-ions that a name gives are not always drawn.
# Tests used:
# Experiment in all cases: thermal shift delta Tm vs DMSO control; higher = stronger stabilization (binding)
# Conditions in all cases: 12.5 µM; protein concentration 2 µM
# LOC_OS01G01410-cb001 = tested on: LOC_OS01G01410-cb001
# Summary of the method: (§1)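 Purified, E. coli-expressed rice kinase domain constructs were tested by differential scanning fluorimetry in 96-well plates: 19.5 μl of 2 μM kinase in 100 mM potassium phosphate pH 7.5, 150 mM NaCl, 10% glycerol, 5 × SYPRO Orange, plus compound in DMSO. Fluorescence was read from 25°C to 95°C at 0.05°C/s. Melting temperatures came from Boltzmann fits, and the shift is the triplicate mean relative to protein with DMSO alone.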
# LOC_OS01G02750-cb003 = tested on: LOC_OS01G02750-cb003
# Summary of the method: as §1
# LOC_OS01G10900-cb004 = tested on: LOC_OS01G10900-cb004
# Summary of the method: as §1
# LOC_OS01G13800-cb001 = tested on: LOC_OS01G13800-cb001
# Summary of the method: as §1
# LOC_OS01G14860-cb001 = tested on: LOC_OS01G14860-cb001
# Summary of the method: as §1
# LOC_OS01G21960-cb002 = tested on: LOC_OS01G21960-cb002
# Summary of the method: as §1
# LOC_OS01G39600-cb002 = tested on: LOC_OS01G39600-cb002
# Summary of the method: as §1
# LOC_OS01G48390-cb002 = tested on: LOC_OS01G48390-cb002
# Summary of the method: as §1
# LOC_OS01G51400-cb002 = tested on: LOC_OS01G51400-cb002
# Summary of the method: as §1
# LOC_OS01G52050-cb004 = tested on: T1, LOC_OS01G52050-cb004
# T1 sequence (whole entry): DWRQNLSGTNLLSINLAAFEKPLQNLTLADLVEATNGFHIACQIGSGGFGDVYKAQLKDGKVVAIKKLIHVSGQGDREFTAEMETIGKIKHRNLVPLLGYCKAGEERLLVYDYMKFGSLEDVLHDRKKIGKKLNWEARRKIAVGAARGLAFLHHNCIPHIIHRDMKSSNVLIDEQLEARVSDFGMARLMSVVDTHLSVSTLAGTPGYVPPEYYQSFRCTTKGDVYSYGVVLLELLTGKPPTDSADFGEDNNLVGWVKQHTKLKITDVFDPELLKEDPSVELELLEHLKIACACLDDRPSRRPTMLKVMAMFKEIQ
# Summary of the method: as §1
# LOC_OS01G57100-cb003 = tested on: LOC_OS01G57100-cb003
# Summary of the method: as §1
# LOC_OS01G60330-cb001 = tested on: LOC_OS01G60330-cb001
# Summary of the method: as §1
# LOC_OS01G60700-cb002 = tested on: LOC_OS01G60700-cb002
# Summary of the method: as §1
# LOC_OS01G63280-cb003 = tested on: LOC_OS01G63280-cb003
# Summary of the method: as §1
# LOC_OS01G67340-cb003 = tested on: LOC_OS01G67340-cb003
# Summary of the method: as §1
# LOC_OS01G70970-cb002 = tested on: LOC_OS01G70970-cb002
# Summary of the method: as §1
# LOC_OS02G07810-cb001 = tested on: LOC_OS02G07810-cb001
# Summary of the method: as §1
# LOC_OS02G08530-cb003 = tested on: LOC_OS02G08530-cb003
# Summary of the method: as §1
# LOC_OS02G14120-cb001 = tested on: LOC_OS02G14120-cb001
# Summary of the method: as §1
# LOC_OS02G17970-cb001 = tested on: LOC_OS02G17970-cb001
# Summary of the method: as §1
SMILES,thermal shift delta Tm (LOC_OS01G01410-cb001),thermal shift delta Tm (LOC_OS01G02750-cb003),thermal shift delta Tm (LOC_OS01G10900-cb004),thermal shift delta Tm (LOC_OS01G13800-cb001),thermal shift delta Tm (LOC_OS01G14860-cb001),thermal shift delta Tm (LOC_OS01G21960-cb002),thermal shift delta Tm (LOC_OS01G39600-cb002),thermal shift delta Tm (LOC_OS01G48390-cb002),thermal shift delta Tm (LOC_OS01G51400-cb002),thermal shift delta Tm (LOC_OS01G52050-cb004),thermal shift delta Tm (LOC_OS01G57100-cb003),thermal shift delta Tm (LOC_OS01G60330-cb001),thermal shift delta Tm (LOC_OS01G60700-cb002),thermal shift delta Tm (LOC_OS01G63280-cb003),thermal shift delta Tm (LOC_OS01G67340-cb003),thermal shift delta Tm (LOC_OS01G70970-cb002),thermal shift delta Tm (LOC_OS02G07810-cb001),thermal shift delta Tm (LOC_OS02G08530-cb003),thermal shift delta Tm (LOC_OS02G14120-cb001),thermal shift delta Tm (LOC_OS02G17970-cb001)
COc1cc(OC)c(C=C2C(=O)Nc3ccccc32)c(OC)c1,0.16 °C,0.24 °C,1.24 °C,0.46 °C,0.32 °C,0.88 °C,0.01 °C,0.22 °C,0.14 °C,-0.14 °C,1.44 °C,0.76 °C,0.97 °C,-0.13 °C,0.36 °C,0.32 °C,0.32 °C,0.7 °C,0.94 °C,0.65 °C
COc1cc2nccc(Oc3ccc(NC(=O)C4(C(=O)Nc5ccc(F)cc5)CC4)cc3)c2cc1OC,1.63 °C,0.81 °C,0.73 °C,0.78 °C,1.07 °C,0.93 °C,1.5 °C,6.38 °C,0.3 °C,2.44 °C,1.05 °C,2.17 °C,1.12 °C,1.29 °C,0.96 °C,1.37 °C,1.4 °C,1.21 °C,5.23 °C,0.76 °C
C=CC(=O)Nc1ccc(CN2C(=O)N(c3cc(OC)cc(OC)c3)Cc3cnc(Nc4ccc(N5CCN(C)CC5)cc4)nc32)cc1,1.43 °C,1.19 °C,4.79 °C,0.56 °C,0.97 °C,1.74 °C,-0.73 °C,4.57 °C,0.02 °C,0.08 °C,3.1 °C,0.63 °C,2.43 °C,0.9 °C,0.61 °C,1.17 °C,1.48 °C,1.77 °C,2.28 °C,1.39 °C
CC(C)CC(NC(=O)C(Cc1ccccc1)NC(=O)C(CCC(N)=O)NC(=O)C(Cc1ccc(O)cc1)NC(=O)C(C)NC(=O)CNC(=O)C(CCCCN)NC(=O)C(Cc1c[nH]c2ccccc12)NC(=O)C(NC(=O)C(Cc1c[nH]c2ccccc12)NC(=O)C(CCCCN)NC(=O)CNC(=O)C(CC(N)=O)NC(=O)C(CCC(=O)O)NC(=O)C(Cc1c[nH]c2ccccc12)NC(=O)C(NC(=O)C(Cc1c[nH]c2ccccc12)NC(=O)C(CO)NC(=O)CNC(=O)C1CCCN1C(=O)C(Cc1c[nH]c2ccccc12)NC(=O)C(CCC(N)=O)NC(=O)C(Cc1ccccc1)NC(=O)CNC(=O)C(N)Cc1c[nH]cn1)C(C)O)C(C)O)C(=O)NC(CCCCN)C(=O)NCC(=O)NCC(=O)NCC(=O)NCC(=O)NC(CO)C(=O)NC(CCCNC(=N)N)C(=O)NC(CCCNC(=N)N)C(=O)NC(CCCNC(=N)N)C(=O)NC(CCCNC(=N)N)C(=O)NC(CCCNC(=N)N)C(=O)NC(CCCNC(=N)N)C(=O)NC(CCCNC(=N)N)C(=O)NC(CCCNC(=N)N)C(=O)NC(CCCNC(=N)N)C(=O)O (stereo not given),0.36 °C,-0.66 °C,1.09 °C,1.22 °C,0.08 °C,1.26 °C,2 °C,1.2 °C,-0.25 °C,1.43 °C,0.58 °C,0.74 °C,0.22 °C,0.38 °C,1.17 °C,0.55 °C,0.74 °C,0.87 °C,1.8 °C,-0.53 °C
COc1cc(-c2cc(-c3ccc(N4CCNCC4)cc3)cnc2C)cc(OC)c1OC,1.74 °C,0.65 °C,1.13 °C,-0.6 °C,-0.12 °C,0.67 °C,-1.03 °C,0.11 °C,-0.26 °C,0.04 °C,-0.02 °C,1.13 °C,0.16 °C,-0.05 °C,0.51 °C,0.29 °C,0.05 °C,0.49 °C,1.25 °C,0.44 °C
CC1(C)OC(=O)C=C[C@]2(C)[C@H]3CC[C@@]4(C)[C@H](c5ccoc5)OC(=O)[C@H]5O[C@]54[C@]3(C)C(=O)C[C@@H]12 [Obacunone],0.06 °C,0.16 °C,0.26 °C,0.37 °C,0.35 °C,0.13 °C,-0.45 °C,0.82 °C,-0.06 °C,3 °C,1.14 °C,0.6 °C,0.14 °C,0.26 °C,0.19 °C,0.13 °C,0.27 °C,0.44 °C,0.92 °C,0.03 °C
COc1cc(Nc2ncc(F)c(Nc3ccc4c(n3)N(COP(=O)(O)O)C(=O)C(C)(C)O4)n2)cc(OC)c1OC [R788 (Fostamatinib) Disodium],0.8 °C,1.55 °C,0.2 °C,0.19 °C,1.64 °C,1.94 °C,5.17 °C,0.57 °C,0.49 °C,1.51 °C,1.79 °C,1.17 °C,1.17 °C,1.12 °C,0.57 °C,1.43 °C,0.47 °C,0.82 °C,5.05 °C,1.55 °C
N#Cc1cccc(-c2c[nH]c3ncnc(N4CCOCC4)c23)c1,0.72 °C,2.58 °C,0.72 °C,0.32 °C,1.47 °C,1 °C,1.94 °C,0.73 °C,0.58 °C,1.08 °C,1.38 °C,0.98 °C,0.99 °C,4.38 °C,1.62 °C,0.07 °C,0.61 °C,2.7 °C,3.85 °C,0.73 °C
Clc1ccc(Nc2nnc(Cc3ccncc3)c3ccccc23)cc1 [Vatalanib (PTK787) 2HCl],0.99 °C,0.12 °C,-0.92 °C,0.36 °C,0.31 °C,0.21 °C,0.01 °C,0.44 °C,-0.2 °C,0.04 °C,1.4 °C,1.02 °C,5.09 °C,2.03 °C,-0.72 °C,0.27 °C,0.26 °C,0.34 °C,-0.4 °C,0.47 °C
Cc1[nH]c(/C=C2\C(=O)Nc3ccc(S(=O)(=O)N(C)c4cccc(Cl)c4)cc32)c(C)c1C(=O)N1CCN(C)CC1,1.44 °C,2.62 °C,0.43 °C,0.07 °C,0.57 °C,0.44 °C,-0.1 °C,0.18 °C,0.14 °C,1.01 °C,1.03 °C,5.91 °C,0.86 °C,-0.04 °C,-0.53 °C,0.47 °C,-0.12 °C,3.7 °C,8.19 °C,-0.27 °C
CNC(=O)c1cc(Oc2ccc(NC(=O)Nc3ccc(Cl)c(C(F)(F)F)c3)cc2)ccn1 [Sorafenib Tosylate],2.14 °C,5.21 °C,1.97 °C,1.97 °C,5.9 °C,2.13 °C,2.03 °C,2.56 °C,1.31 °C,5.16 °C,4.07 °C,3.91 °C,1.77 °C,9.15 °C,0.52 °C,1.83 °C,2.2 °C,1.92 °C,3.45 °C,1.56 °C
CC(C)(C)S(=O)(=O)c1ccc2nccc(Nc3n[nH]c4ccc(F)cc34)c2c1,0.34 °C,1.74 °C,0.48 °C,-0.44 °C,0.3 °C,0.28 °C,1.01 °C,1.31 °C,0.33 °C,0.16 °C,0.91 °C,0.99 °C,0.81 °C,-0.25 °C,0.66 °C,0.6 °C,0.19 °C,0.61 °C,0.25 °C,0.37 °C
